Measurements: PubChem BioAssay AID1259240 (Keith Lab, Institute of Cancer Science, University of …, 2017)
Values without a mark were called inactive. Calls of active or inactive are those of the source. Rule as the data show it: active = fold change mostly below about -2 (no sharp cut-off); inactive = mostly above about -1.8.

test: modulation of TERT promoter-driven luciferase – cell-based, luciferase reporter, human, primary screen (AID 1259240); details: A2780 TERT promoter luciferase reporter, 16 h; at 20 µM, fold versus average of vehicle-only wells

**Q.** Which fold change does the source give for `CCc1nc2ccccc2n1CC(O)COc1cccc(OC)c1` (centres undefined) here?
**A.** 1.45

**Q.** Which fold change does the source give for `O=C(CCCCn1c(=O)[nH]c2ccsc2c1=O)NCCc1c[nH]c2ccccc12` here?
**A.** -2.16 (active)

**Q.** With `CCOC(=O)N1CCC(Nc2c(N3CCN(c4ccc(C(C)=O)cc4)CC3)c(=O)c2=O)CC1` as the molecule, how does the fold change read?
**A.** -1.1

**Q.** Which outcome does the source give for `O=C(OCCCN=C1NS(=O)(=O)c2ccccc21)c1cccs1` here?
**A.** active

**Q.** Which fold change does the source give for `O=C(Cn1ncc2c3ccccc3n(Cc3cccc(Cl)c3)c2c1=O)NCc1cccnc1` here?
**A.** -1.25

**Q.** With `O=C1c2cccnc2C(=O)N1CNc1ccccn1` as the molecule, how does the fold change read?
**A.** -1.26

**Q.** For `Brc1ccc2c(c1)CN(Cc1ccc3c(c1)OCO3)CO2`, which fold change is on record?
**A.** -1.55

**Q.** Which fold change does the source give for `COc1cccc(/C=c2\sc3nc(-c4ccco4)nn3c2=O)c1OC` here?
**A.** 1.43

**Q.** With `COc1cc2nc(CN3C(=O)c4ccccc4C3=O)oc(=O)c2cc1OC` as the molecule, how does the fold change read?
**A.** -2.87 (active)

**Q.** With `CCOC(=O)c1c(NC(=O)CSc2ncccn2)sc(C(C)=O)c1C` as the molecule, how does the fold change read?
**A.** -1.02

**Q.** Which fold change does the source give for `O=C(CSc1nc(-c2ccco2)cc(C(F)(F)F)n1)NCC1CCCO1` (centres undefined) here?
**A.** -1.44

**Q.** Which fold change does the source give for `CCOc1cc(C2c3c(oc4ccc(F)cc4c3=O)C(=O)N2Cc2ccc(F)cc2)ccc1O` (centres undefined) here?
**A.** -3.2 (active)

**Q.** Which fold change does the source give for `CCN(CC)C(=O)Nc1ccc2snnc2c1` here?
**A.** -1.04

**Q.** Which fold change does the source give for `CC1CCN(S(=O)(=O)c2ccc3c(c2)N(CC(=O)N2CCOCC2)C(=O)CO3)CC1` here?
**A.** 1.44

**Q.** Which fold change does the source give for `CCOC(=O)c1c(CN2CCOCC2)oc2ccc(OC)cc12` here?
**A.** -1.29

**Q.** For `COc1nc(OCCNS(=O)(=O)c2ccc(C)cc2)nc(N(C)C)n1`, which fold change is on record?
**A.** -1.19

**Q.** Which outcome does the source give for `Fc1ccc(Br)cc1C1C=C(c2cccnc2)Nc2ncnn21` (centres undefined) here?
**A.** inactive

**Q.** For `COc1cc(/C=C2\SC(N3CCN(C)CC3)=NC2=O)cc(OC)c1OC`, which fold change is on record?
**A.** -1.05

**Q.** With `O=C1C2CCCCC2C(=O)N1c1nc2nc(-c3ccccc3)cc(=O)n2[nH]1` (centres undefined) as the molecule, how does the fold change read?
**A.** 1.17

**Q.** With `CCCCNc1nc2c(c(=O)[nH]c(=O)n2C)n1CCO` as the molecule, how does the fold change read?
**A.** -1.67

**Q.** With `CCN1CCN(C(=O)C2CCN(S(=O)(=O)c3ccc4c(c3)oc(=O)n4C)CC2)CC1` as the molecule, how does the fold change read?
**A.** -1.05

**Q.** With `Cc1ccc2nc(NCc3ccc4c(c3)OCO4)c3nncn3c2c1` as the molecule, how does the fold change read?
**A.** 1.52

**Q.** For `CCOC(=O)C1=C(CS(=O)(=O)c2ccc(F)c(C)c2)NC(=O)NC1c1ccccc1` (centres undefined), which fold change is on record?
**A.** 1.21

**Q.** For `O=c1/c(=C/c2cn(-c3ccccc3)nc2-c2ccccc2)sc2nc(-c3ccco3)nn12`, which fold change is on record?
**A.** 1.18

**Q.** For `CCOc1cc2c(cc1OCC)C(c1cc(OC)c(OC)c(OC)c1)CC(=O)N2` (centres undefined), which fold change is on record?
**A.** -1.02

**Q.** Which fold change does the source give for `CC(=O)Oc1ccccc1-c1nc2s/c(=C\c3cccc(Br)c3)c(=O)n2n1` here?
**A.** 1.36

**Q.** Which fold change does the source give for `CC1CCC(NS(=O)(=O)c2cccc3cccnc23)CC1` (centres undefined) here?
**A.** -2.05 (active)

**Q.** For `CCCCN(CC)S(=O)(=O)c1ccc2c(c1)n(C)c(=O)c(=O)n2C`, which fold change is on record?
**A.** 1.13

**Q.** Which fold change does the source give for `O=C(O)CN1C(=O)/C(=C/c2ccc(SCc3ccco3)o2)SC1=S` here?
**A.** -1.49

**Q.** For `Cc1cc(NC(=O)c2cc3c(s2)-c2ccccc2S(=O)(=O)C3)no1`, which fold change is on record?
**A.** 1.14

**Q.** For `OCCOCCn1c(-c2ccccc2)nc(=S)c2c1CCCC2`, which fold change is on record?
**A.** -1.03

**Q.** With `CCN(CCO)CCNc1cc(N2CCCC(C)C2)c2noc3c2c1C(=O)c1ccccc1-3` (centres undefined) as the molecule, how does the fold change read?
**A.** -6.87 (active)

**Q.** Which fold change does the source give for `O=C(CN1C(=O)COc2ccc(S(=O)(=O)N3CCOCC3)cc21)N1CCC2(CC1)OCCO2` here?
**A.** 1.48

**Q.** For `O=C(CSc1nnc2c(n1)[nH]c1ccccc12)c1ccc(Br)cc1`, which fold change is on record?
**A.** 1.22

**Q.** With `C=CCN1C(=O)/C(=c2\sc3nc(-c4ccccc4OC)nn3c2=O)c2cc(Br)ccc21` as the molecule, how does the fold change read?
**A.** 1.17

**Q.** For `CC1CCCC(NC(=O)CN(C)S(=O)(=O)c2ccc3c(c2)CCC(=O)N3)C1C` (centres undefined), which fold change is on record?
**A.** -1.68

**Q.** With `O=C(C1CCN(S(=O)(=O)c2cccc3cccnc23)CC1)N1CCn2c1nc1ccccc12` as the molecule, how does the fold change read?
**A.** 1.05

**Q.** For `CCOC(=O)C1CCN(c2c(Nc3ccc4c(c3)OCCO4)c(=O)c2=O)CC1`, which fold change is on record?
**A.** -1.02

**Q.** Which fold change does the source give for `O=C(CSc1ncnc2ccccc12)N1CCCc2ccccc21` here?
**A.** -1.11
